35 compounds from PubChem BioAssay (NCATS) can be followed below.

Where “and” joins values, the source holds several entries; their conditions need not be identical. Equal entries are not always repeated. Inconclusive results are not listed. Values without a mark were called inactive. Calls of active or inactive are those of the source. Calls come from the whole dose curve; as a rule, active = well fitted inhibition curve with a large enough effect; inconclusive = small, poorly fitted or top-dose-only effect; inactive = flat fitted curve, though single readings scatter.
% is set by controls: 0 for no effect and ±100 for the full control effect; potency is the fitted concentration of half-maximal effect.

In this experiment the test system is KB-3-1. As to the kind of experiment: Cytotoxic Profiling of Annotated Libraries Using Quantitative High-Throughput Screening (AID 1296008). Note: nearly all actives have a fitted effect of over 60% in size. As to conditions: Five cell lines viability, CellTiter-Glo ATP luminescence, 48-72 h; max response: hits give low values. In outline: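 Cells exposed to compounds for 48 or 72 hr at 37 degrees Celsius. Viability read as ATP-coupled luminescence with CellTiter-Glo after 10 min at room temperature.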
Background: In ATP-based viability assays light output follows the ATP content of the culture.
For `CCC1(c2ccccc2)C(=O)NC(=O)N(C(=O)c2ccccc2)C1=O` (stereo not given), the max response is -9.95%.
On the same count and under the same terms, for `O=C1C[C@@H]2OCC=C3CN4CC[C@]56c7ccccc7N1[C@H]5[C@H]2[C@H]3C[C@H]46` (tested in a mixture with another compound) the value was 0.545% and 11.6%; for `O=c1[nH]cc(N(CCCl)CCCl)c(=O)[nH]1`, -15%.
On the same count and under the same terms, under `CCCC(=O)OC(C(Cl)(Cl)Cl)P(=O)(OC)OC` (stereo not given) stands -2.33%; under `CNC(=O)Oc1ccccc1C(=O)Nc1ccccc1`, -7.71%; under `CC(=O)OCC(=O)[C@H]1CC[C@H]2[C@@H]3CC[C@H]4C[C@H](O)CC[C@]4(C)[C@H]3C(=O)C[C@]12C`, 2.82%.
Take `CC1CCC(C(C)C)C(OC(=O)c2ccccc2N)C1` (stereo not given): the max response is 24.6%.
The same measure, in the same setting: for `O=C(CCl)c1ccc(Oc2ccc(C(=O)CCl)cc2)cc1` the value was 0.148%.
Same read-out and setting: for `CN1[C@H]2CC[C@@H]1[C@@H](C(=O)O)[C@@H](OC(=O)c1ccccc1)C2` the value was 17.1% and -20.4%.
Regarding `C[C@]12CCC(=O)C=C1C=C[C@@H]1[C@@H]2CC[C@@]2(C)[C@H]1CC[C@@]2(O)CCC(=O)O`, the max response is 17.7%.
Still for that read-out and setting: under `CCOP(=O)(OCC)O/C(=C/Cl)c1ccc(Cl)cc1Cl` stands 11.5%; under `CCOC(=O)c1ccccc1C(=O)OCC`, -4.85%.
As to `CC(C)[C@@]1(NC(=O)[C@@H]2C[C@@H]3c4cccc5[nH]cc(c45)C[C@H]3N(C)C2)O[C@@]2(O)[C@@H]3CCCN3C(=O)[C@H](Cc3ccccc3)N2C1=O`, the max response was 25.3% and -16.4%.
Take `O=C(NC(=O)c1c(F)cccc1F)Nc1ccc(Cl)c(Oc2ncc(C(F)(F)F)cc2Cl)c1`: the max response was -5.7%.
For `CC(Cc1ccccc1)NC=O` (stereo not given), the max response was 2%.
The same measure, in the same setting: for `C[C@@H](CO)NC(=O)[C@@H]1C=C2c3cccc4[nH]cc(c34)C[C@H]2N(C)C1` the value was 1.7%; for `O=[N+]([O-])C(Br)(CO)CO`, 1.16%.
The same measure, in the same setting: under `CCCCCCC(=O)O[C@H]1CC[C@H]2[C@@H]3CC[C@H]4CC(=O)C=C(C)[C@]4(C)[C@H]3CC[C@]12C` stands -2.21%.
On the same count and under the same terms, for `CCCCCCCCCC(=O)O[C@H]1CC[C@H]2[C@@H]3CCC4=CC(=O)CC[C@]4(C)[C@H]3CC[C@]12C` the value was 0.58%.
As to `C[C@]12CC[C@H](O)C[C@H]1CC[C@@H]1[C@@H]2CC[C@]2(C)[C@@H](c3ccc(=O)oc3)C[C@H]3O[C@]132`, the Potency was 1840 nM (active).
On to `O=[N+]([O-])c1ccc(F)c([N+](=O)[O-])c1`, for which the max response was -19.8%.
Regarding `COC1=CC=C2[C@H]3Cc4ccc(OC)c5c4[C@@]2(CCN3C)[C@H]1O5`, the max response was 16.1% and -9.66%.
Consider `CNC1(c2ccccc2Cl)CCCCC1=O` (stereo not given), for which the max response was 3.79% and -7.59%.
Still for that read-out and setting: for `CCCC(C)(COC(N)=O)COC(=O)NC1CC1` (stereo not given) the value was -23.5%; for `O=C/C=C/c1ccccc1`, 17.4%; for `ClC1C(Cl)C(Cl)C(Cl)C(Cl)C1Cl` (stereo not given), 2.37%.
As to `CCCCC[C@@H](O)C1C(=O)OC(C)[C@H](O)/C=C/C=C/C=C/C=C/C=C(\C)C(O)C(O)C(O)C[C@H](O)C[C@H](O)C[C@H](O)C[C@H](O)C[C@@H]1O` (stereo not given in full), the max response is -4.4% and -1.2%.
Take `F/C(COc1ccc2c(c1)[nH]c1ccccc12)=C1/CN2CCC1CC2`: the max response was -8.12%.
On the same count and under the same terms, under `O=C1CCO1` stands -17.3%.
`O=[N+]([O-])c1cc(I)c(O)c(I)c1`: the max response is -0.558%.
Turning to `Clc1ccc(Cl)cc1`, the max response is 0.597%.
In the case of `CC(N)Cc1ccc(O)cc1` (stereo not given), the max response is -5.37%.
Still for that read-out and setting: for `[O]=[Cr](=[O])([OH])[O][Cr](=[O])(=[O])[OH]` the value was -23.8% and 6.69%; for `C=CCN1CC[C@]23c4c5ccc(O)c4O[C@H]2[C@@H](O)C=C[C@H]3[C@H]1C5`, 10.7%; for `O=C(CS(=O)C(c1ccccc1)c1ccccc1)NO` (stereo not given), -1.93%.
